Assay outcomes (PubChem)
Most compounds without a hit are left out; they make up all but 1.8% or so of the library.
TRPML1 blocker: inhibitors of human TRPML1 channel. Q9GZU1. TRPML1-inducible cells, Ca2+ dye fluorescence, FDSS; active compounds read low; inhibition of EC80 agonist-evoked calcium signal. activity change, negative = inhibition, % (concentration not given with the values). actives 0.02% (n = 390,000). AID 624415; in the data active = activity change below about -50%; inconclusive = between about -30% and that limit;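 note: stimulus is agonist 54-4 at its EC80 concentration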
Target sequence (Q9GZU1 whole entry, looked up): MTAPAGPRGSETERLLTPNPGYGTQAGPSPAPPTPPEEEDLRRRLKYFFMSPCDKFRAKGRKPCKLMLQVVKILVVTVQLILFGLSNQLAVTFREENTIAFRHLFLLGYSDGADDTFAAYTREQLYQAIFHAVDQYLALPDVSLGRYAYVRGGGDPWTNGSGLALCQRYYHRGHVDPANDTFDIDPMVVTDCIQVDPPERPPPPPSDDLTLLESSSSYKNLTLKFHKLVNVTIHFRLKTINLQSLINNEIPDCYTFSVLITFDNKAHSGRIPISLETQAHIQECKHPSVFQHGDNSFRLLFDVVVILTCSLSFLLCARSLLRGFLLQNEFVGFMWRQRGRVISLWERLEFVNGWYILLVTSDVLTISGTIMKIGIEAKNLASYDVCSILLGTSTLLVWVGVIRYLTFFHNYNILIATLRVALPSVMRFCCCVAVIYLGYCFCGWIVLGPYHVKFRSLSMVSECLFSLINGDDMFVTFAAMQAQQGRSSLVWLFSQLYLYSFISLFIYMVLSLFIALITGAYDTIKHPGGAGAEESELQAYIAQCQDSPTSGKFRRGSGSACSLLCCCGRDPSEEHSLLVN
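TRPML1-DL cells, Tet-induced overnight (~16 h, 37 °C) at 1,500 cells/well, were loaded with Ca8 no-wash dye plus quencher for 45-90 min at room temperature. Compounds were pinned during FDSS kinetic reading; agonist 54-4 at EC80 (4 uM final) then added.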
GLP1R inv ag: GLP-1 receptor (human) inverse agonism. AID 624417. HEK293 GLP-1R CRE-luciferase, luminescence, 24 h; GLP-1R form is constitutively active. actives 1.6% (n = 410,000). Potency, µM (top dose mostly 38.3 µM), actives largely listed as inhibitors. P43220; note: nearly all actives have a fitted effect of over 55% in size
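Luminescence readout: a drop in cAMP-driven luciferase signal flags inverse agonism at a constitutively active GLP-1R stably expressed in HEK293. Compound exposure lasted 24 hr at 37 deg C, 5% CO2.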
TRPML1 ag: human mucolipin-1 channel agonism; activation, % (test concentration not listed); Q9GZU1; TRPML1-expressing cells, Ca2+ dye fluorescence, FDSS; AID 624414; actives 0.12% (n = 410,000); in the data active = activation above about 50%; inconclusive = mostly about 30% to 49%
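Calcium fluorescence on an FDSS kinetic reader gave the read-out. Tet-induced TRPML1-DL cells were plated overnight, dye-loaded (Ca8 with quencher, 45-90 min, room temperature, dark), then read 110 s after compound addition, and again 110 s after 4uM final 54-4 (EC80).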
GLP-1R agonist: activates the human GLP-1 receptor. Potency, µM (doses to about 45.6 µM), actives largely listed as activators. P43220. actives 0.007% (n = 380,000). HEK293 GLP-1R CRE-luciferase, luminescence, 4-6 h; cells express a hypersensitive GLP-1R form
GLP1R cytotox: cytotoxicity in counter-screen for GLP-1R inverse agonists. HEK293 cAMP-luciferase reporter cells, luminescence, 24 h. Potency, µM (highest dose often 38.3 µM), most hits filed as inhibitors. actives 0.13% (n = 410,000);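 note: loss of luciferase light is scored as toxicity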
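To flag toxic compounds, the library was rerun on cells for 24 hr at 37 deg C and 5% CO2. Viability-linked luminescence was captured 12 min after adding luciferase detection reagent.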
A number is an active result; 0 = inactive; ? = inconclusive; - = no result given; ! = not confirmed by another sample. Unless noted, calls come from the whole dose curve; as a rule, active = well fitted curve in the direction sought with a large enough effect; inconclusive = small, poorly fitted or top-dose-only effect, or another doubt; inactive = no such curve, though single readings can be large; an effect the other way counts as inactive or inconclusive.

SMILES | TRPML1 blocker | GLP1R inv ag | TRPML1 ag | GLP-1R agonist | GLP1R cytotox
CCn1nnnc1SCC(=O)N(C1CCCCC1)C1CCCCC1 | 0 | 8.91µM | 0 | 0 | 0
O=C(NC1CCCCC1)c1cc(C2CC2)nn1-c1ccccc1 | 0 | 5.62µM | 0 | 0 | 0
Cc1sc2ncn(CC(=O)N3CCN(c4ccccc4F)CC3)c(=O)c2c1S(=O)(=O)N1CCC(C)CC1 | 0 | 0 | 0 | - | 0
CN1\C(=C/C=C/C=C/C=[N+](C)C)C(C)(C)c2ccccc21 | 0 | ? | 86 | 0 | 0
Cc1ccc(CN(Cc2ccco2)C(=O)c2ccccc2Br)o1 | 0 | ? | 0 | - | 0
Cc1cc(C)c(NC(=O)c2c(C)oc3c2C2=NCCN2C=N3)c(C)c1 | 0 | 0 | 0 | - | 0
Cc1cccc(C2c3[nH]c4ccccc4c3CCN2C(=O)c2noc3c2CCCC3)n1 (configuration not stated) | 0 | 7.1µM | 0 | 0 | 0
Cc1ccc(Nc2ncc(C(=O)N3CCN(c4ccc(F)cc4)CC3)c3ccccc23)cc1Cl | 0 | 2.8µM | 0 | 0 | 0
S=C(Nc1ccccn1)Nc1ccccc1Cl | 0 | ? | 0 | 0 | 6.31µM
O=c1c2c([nH]n1-c1ccccc1)C[C@@H](C1CCCCC1)O[C@H]2c1ccc(F)cc1 | - | 2.24µM | 0 | 0 | 0
Cc1cc(C(=O)COC(=O)Cc2n[nH]c(=O)c3ccccc23)c(C)n1-c1cccc(C(F)(F)F)c1 | 0 | 7.1µM | 0 | 0 | 0
O=C1CC(N(Cc2cccs2)C(=O)Nc2ccccc2)C(=O)N1c1ccc(Cl)cc1 (configuration not stated) | 0 | 8.9µM | 0 | 0 | 0
CC(C)CCCCCCNC(=S)Nc1ccc(S(=O)(=O)N2CCOCC2)cc1 | 0 | 3.55µM | 0 | 0 | ?
CC(C)(C)n1ncc2c(=O)n(Cc3ccccc3)cnc21 | 0 | - | 0 | - | -
Oc1ccc(C[C@H]2CN([C@@H](Cc3ccc(O)cc3)CN3CCC[C@@H]3CN3C(=S)NC[C@@H]3Cc3ccccc3)C(=S)N2CCc2ccccc2)cc1 | 0 | ? | 0 | 0 | 0
CC(NC(=O)c1ccc(Br)cc1)c1ccc2c(c1)CCCC2 (configuration not stated) | 0 | 10µM | 0 | 0 | 0
CC1(C#N)c2ccccc2C(Br)=CN1C(=O)c1ccccc1 (configuration not stated) | 0 | 0 | 0 | 0 | 0
Cc1cc(Nc2cccc(C(F)(F)F)c2)nc2ccc(NC(=O)c3cccc(Cl)c3)cc12 | 0 | 2.82µM | 0 | 0 | ?
CCc1ccc(-c2cc(C)no2)cc1S(=O)(=O)N1CCN(c2ccccc2F)CC1 | 0 | 0 | 0 | 0 | 0
CCOC(=O)c1nn(-c2ccccc2)c(-c2ccccc2)c1C(=O)c1ccccc1 | 0 | 2.8µM | 0 | 0 | 0
Cc1cc(/C=C2\C=Cc3ccccc32)ccc1N(C)C | - | - | 0 | - | -
Cc1ccc(-n2c(=O)c3c(c4cc(C)ccc4n3C)n(CC(=O)Nc3ccc(F)cc3)c2=O)cc1 | 0 | 0 | 0 | 0 | 0
CCCCCCCCN1C(=O)[C@H](CC(=O)NCCCCc2ccccc2)C[C@@]2(C(=O)OCC)CCCC=C12 | - | 7.1µM | 0 | 0 | 0
Cc1sc2nc(C3CC3)nc(N3CCN(C(=O)c4ccc(Cl)cc4)CC3)c2c1C | 0 | 8.91µM | 0 | 0 | 0
O=C(CSc1cccc[n+]1[O-])c1ccccc1Br | 0 | ? | 0 | 0 | 0.79µM
SMILES | TRPML1 blocker | GLP1R inv ag | TRPML1 ag | GLP-1R agonist | GLP1R cytotox
CN(Cc1ccc(C(F)(F)F)cc1)C(=O)c1ccc(Oc2ccccc2)cc1 | - | 10µM | - | 0 | 0
CCN(Cc1nc2ccccc2c(=O)[nH]1)C(=O)COc1ccccc1-c1ccccc1 | 0 | 11µM | 0 | 0 | ?
O=C(CN1CCN(C(c2ccccc2)c2ccccc2)CC1)NCc1ccccc1 | 0 | ? | 0 | 0 | 0
COc1ccc(Nc2c3c(nc4ccccc24)CCC3)cc1 | 0 | 1.8µM | 0 | 0 | 7.9µM
CCOC(=O)C1(Cc2ccccc2C)CCCN(C(=O)c2ccoc2)C1 (configuration not stated) | 0 | 0 | 0 | 0 | 0
O=S(=O)(c1ccc2ccccc2c1)N1CCN(C(=S)Nc2ccc(F)cc2)CC1 | 0 | ? | 0 | 0 | 0
CC(C)(C)n1ncc2c(=O)n(Cc3cccc(Cl)c3Cl)cnc21 | 0 | - | 0 | - | -
Cc1noc(C)c1S(=O)(=O)N1CCCC(C(=O)N2CCC(C)CC2)C1 (configuration not stated) | 0 | 0 | 0 | 0 | 0
Cc1ccc(-c2csc3ncnc(Sc4nnnn4-c4ccccc4)c23)cc1 | - | - | 0 | - | -
CC1CCN(C(C(=O)Nc2ccc(C(C)C)cc2)c2ccc3c(c2)OCO3)CC1 (configuration not stated) | 0 | 4.5µM | 0 | 0 | 0
COc1cc(-c2noc(-c3ccc(NCC4CCCO4)c([N+](=O)[O-])c3)n2)cc(OC)c1OC (configuration not stated) | 0 | 0 | 0 | - | 0
Cc1ccccc1Nc1nc(NCc2ccco2)c2ccccc2n1 | 0 | 4µM | 0 | 0 | ?
CC(C)CCNC(=O)Cn1cc(S(=O)(=O)Cc2ccc(F)cc2)c2ccccc21 | 0 | ? | 0 | - | 0
Cc1ccsc1/C=C(\C(=O)c1ccc(OC(C)C)cc1)c1nc2ccccc2o1 | 0 | 4µM | 0 | 0 | 0
COc1ccc(N(CC(=O)N2CCc3ccccc32)S(=O)(=O)c2c(C)nn(C)c2C)cc1 | 0 | 0 | 0 | 0 | 0
Cc1c(Cl)c([N+](=O)[O-])nn1Cc1ccc(C(=O)N/N=C\c2cccc(Br)c2)o1 | 0 | 10µM | 0 | 0 | 0
COc1ccc(/C=N/n2c(C)nc3ccccc3c2=O)cc1 | 0 | 0 | 0 | 0 | 0
COC(=O)c1nn(-c2ccccc2)c(Cl)c1/C=N/OCc1c(Cl)cccc1Cl | 0 | 0 | 0 | 0 | 0
CC1CC(C)(C)CC2(C1)NC(=S)N(c1ccccc1)N2 (configuration not stated) | 0 | 3.5µM | 0 | 0 | 0
Cc1cc(C)c(C)c(N=Nc2nc3ccccc3n2C)c1C | 0 | 7.9µM | 0 | 0 | ?
CCCCNC(=S)NC(=O)c1ccc([N+](=O)[O-])cc1 | 0 | ? | 0 | 0 | ?
Cc1cccc(N2CCN(C(=O)C3CCCCC3)CC2)c1C | 0 | 10µM | 0 | 0 | 0
Cc1nn(-c2ccc(N3CCCC3)nn2)c(C)c1CCC(=O)N1CCN(c2ccccc2)CC1 | 0 | 0 | 0 | - | 0
